From PubChem BioAssay (NCI)
This is part of a sample that, as a whole, favours compounds with a hit. Of some 83,000 tested, about 20% had one in any assay.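 Single-dose data. Exposure time 48 hours. Values below 10 considered active.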

Assays:
Assay in all cases: NCI-60 one-dose screen, 48 h (100 = growth as untreated, 0 = no growth, -100 = all killed)
Details in all cases: 10 µM unless noted
[1] = test system: SF-295 CNS
[2] = test system: DU-145 prostate
[3] = test system: K-562 leukemia
[4] = test system: RXF 393 renal
[5] = test system: SF-268 CNS
[6] = test system: SF-539 CNS
[7] = test system: UACC-257 melanoma
[8] = test system: M14 melanoma
[9] = test system: MDA-MB-231 breast

Measured: growth

CC(=O)OCC1O[C@@H]([S-])C(OC(C)=O)[C@H](OC(C)=O)[C@@H]1OC(C)=O.[Au+].c1ccc(CN2[CH-]N(Cc3ccccc3)C(c3ccccc3)=C2c2ccccc2)cc1
inactive: [1] 31.1%

COC(=O)c1cc(-c2ccc(C)cc2)n(C(=O)CSc2nc3sc(C(N)=O)c(C)c3c(=O)n2Cc2ccccc2)n1
inactive: [2] 102% | [3] 101% | [4] 106% | [5] 108% | [1] 109% | [6] 104% | [7] 106% | [8] 102%

C=CCCCCCCCCC(=O)[O-].C=CCCCCCCCCC(=O)[O-].[Zn+2]
inactive: [9] 106%
